# Screening data as filed in PubChem.
# PI4K2A inh: PI4K2A (human) kinase inhibition. purified PI4K2A, ADP-Glo luminescence, 1 h; active compounds read low. activity change, negative = inhibition, % at 76.9 µM. actives 0.13% (n = 420,000). AID 1346378; in the data active means activity change below about -50%; inconclusive means mostly about -30% to -49%;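 further: -100% = wells without enzyme as full effect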
# Target sequence (Q9BTU6 whole entry, looked up): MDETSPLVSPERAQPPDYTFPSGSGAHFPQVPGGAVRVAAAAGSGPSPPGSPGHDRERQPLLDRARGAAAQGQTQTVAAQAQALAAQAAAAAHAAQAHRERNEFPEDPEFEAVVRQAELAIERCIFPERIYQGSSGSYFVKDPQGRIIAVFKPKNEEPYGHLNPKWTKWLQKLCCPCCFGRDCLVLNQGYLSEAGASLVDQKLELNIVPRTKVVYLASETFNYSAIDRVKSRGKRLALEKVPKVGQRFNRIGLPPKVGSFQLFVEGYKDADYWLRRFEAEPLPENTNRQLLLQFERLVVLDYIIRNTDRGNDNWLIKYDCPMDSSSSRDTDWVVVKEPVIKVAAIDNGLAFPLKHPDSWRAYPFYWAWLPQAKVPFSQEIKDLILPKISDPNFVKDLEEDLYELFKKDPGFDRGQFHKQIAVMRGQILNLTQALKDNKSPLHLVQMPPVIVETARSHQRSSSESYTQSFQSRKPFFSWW
#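 ADP-Glo luminescence measured ADP generated by PI4K2A enzyme (4 ug/mL before mixing) with 1.2 mM PI substrate (pre-mix) and 300 microM ATP (pre-mix). Tris pH7.5 buffer with MgCl2, Triton X-100; 1 h reaction at ambient temperature.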
# CtBP-E1A inh: inhibitors of CtBP/E1A interaction | AlphaScreen GST-E1A/His-CtBP binding, 1536-well; active compounds read low | activity change, % (no concentration beside the values) | actives 0.49% (n = 340,000) | AID 651724
#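 Protein mix (5X: 125 nM each GST-E1A, His-CtBP) was incubated with pinned compound 2 h at 37 deg C in dark, in 50 mM Tris pH 8.0 buffer with 300 mM NaCl. Glutathione donor and nickel acceptor beads followed; AlphaScreen signal read after 1 h.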
# Six1-Eya2 inh: inhibitors of human Six1/Eya2 interaction; Q15475+O00167; AlphaScreen GST-Six1/His-Eya2 binding, biochemical; active compounds read low; activity change, % (concentration not given with the values); actives 0.56% (n = 360,000); AID 651725
#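 AlphaScreen luminescence read after one hour at 37 °C in darkness. Pin-transferred compounds met GST-Six1 and His-Eya2 protein (5X stock 250 nM/500 nM) plus glutathione donor and Ni-chelate acceptor beads (5X, 50 ug/mL).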
# Akt phos inh: Akt phosphorylation inhibition | Neuro2A IGF-stimulated pAkt S473 HTRF, 20 min; active compounds read low | activity change, % for hits at 50 µM | actives 0.32% (n = 360,000) | AID 651550; in the data active means activity change below about -80%; inconclusive means mostly about -51% to -80%
#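 Neuro2A cells in DMEM with 0.5% FBS, overnight at 37 deg C, given compound at single 50 µM final, then IGF (6 nM final) for 20 min at 37 deg C. Lysed; phospho-Akt Ser473 by HTRF after 24 h, 665/615 ratio.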
# PI5P4Ka inh: inhibitors of human PI5P4K alpha; PI5P4Kalpha enzyme, ADP-Glo luminescence, 60 min; active compounds read low; max response, %; actives 1.2% (n = 330,000); AID 652105; active means max response of -50% or lower; inconclusive means between -30% and -50%; inactive means -30% or higher; further: value at the top dose of about 77 µM
#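 Human PI5P4Kalpha with substrate in 0.038 M HEPES pH 7.4, 0.28 mM EGTA, 0.1% CHAPS, 5% DMSO; reaction started with 5 microM ATP (final), 60 min at room temperature. ADP formed read by ADP-Glo luminescence.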
# Numbers without * were called inactive; i = inactive; u = inconclusive; x = not tested or not shown. This is a sample that favours compounds with a hit; in the whole collection about 1.8% have one here. Unless noted, no stated cut-off is given here; in the data, active means activity change below about -65%; inconclusive means mostly about -30% to -63%; inactive means weaker than that. Unless noted, on the % scale 0 is the no-effect control and ±100 the full control effect.
SMILES,PI4K2A inh,CtBP-E1A inh,Six1-Eya2 inh,Akt phos inh,PI5P4Ka inh
CC(C)Oc1ccc(C(=O)NCc2cccnc2)cc1,3,-7,6,-119%*,x
CC(=O)c1c(C)[nH]c(C(=O)OCc2nnc(-c3ccc([N+](=O)[O-])cc3)o2)c1C,-4,-4,16,i,-59*
O=C(O)CN1C(=O)/C(=C\c2cc([N+](=O)[O-])ccc2OCc2ccccc2Cl)SC1=S,-1,0,-11,i,-72*
CN(C)c1ccc(C(=C2C=CC(=[N+](C)C)C=C2)c2ccc(N(C)C)cc2)cc1,-59*,x,x,x,x
COc1cc2c(cc1OC)-c1cc(NCc3ccccn3)nc(=O)n1CC2,-16,u,-78*,i,-3
Cc1[nH]n(-c2ccccc2)c(=O)c1/C=N/Nc1nncc(-c2ccccc2)n1,-14,-91*,-91*,i,x
CCC/C(O)=C1\C(=O)CC(c2ccccc2)CC1=NC(C)C(=O)O (configuration not stated),0,11,2,i,-4
CC12CCC3c4ccc(O)c([N+](=O)[O-])c4CCC3C1CCC2=O (configuration not stated),-1,2,-4,i,-59*
COc1ccc(C=NNc2nc3ccccc3s2)cc1,-5,-5,9,i,-2
COC(=O)c1ccc(-c2nc3cc(N)ccc3o2)cc1,-30,9,3,i,6
COC(=O)c1c(C)n(-c2ccccc2)c2ccc(O)cc12,-3,-12,-11,i,x
Cn1nnnc1SCC(=O)NC(=O)c1cccc([N+](=O)[O-])c1,5,4,2,i,-2
CCOc1ccccc1/C=C(\C(=O)O)c1ccc(S(=O)(=O)N2CCCCC2)s1,-2,10,3,i,u
COc1ccc(N2CCN(C(=O)CSc3nnc4c(C)cc5ccc(C)c(C)c5n34)CC2)cc1,-5,2,-2,-119%*,1
O=C(Nc1scc(-c2ccccc2)c1C(=O)O)c1ccc(F)cc1,-4,x,6,i,u
Cc1ccccc1CN1C(=O)CN(S(C)(=O)=O)CC1(C)C(=O)Nc1ccc2c(c1)OCCO2 (configuration not stated),-3,-12,2,i,8
Cc1coc2c1C(=O)C(=O)c1c-2ccc2c(C)cccc12,u,u,u,i,-56*
CCCCNC(=O)Cc1coc2ccc3ccccc3c12,0,-7,8,-110%*,0
CCSc1nnc(NC(=O)c2ccc(Br)s2)s1,3,-4,1,-81%*,x
Cc1ccccc1OCC(=O)Nc1ccc(C(=O)OCc2cc(=O)n3c(C)csc3n2)cc1,-10,x,x,x,x
Cc1cc(C(=O)N/N=C/c2c(C)[nH]n(-c3ccccc3)c2=O)n[nH]1,-16,-94*,-91*,i,-6
C=CCOC(=O)CCCC(=O)NC1CCCCC1,3,-2,10,-128%*,6
Cc1c(C#N)c(O)[nH]c(=O)c1N=Nc1ccc(Br)cc1C(=O)O,-6,-89*,-71*,i,-59*
C/C=C\C=C/C(=O)Nc1cccc(C2=NOC3(C2)C[C@@H](C(N)=O)N(C(=O)/C=C/CC)C3)c1 (some centres not stated),-17,-18,0,i,-65*
CC(C)=CCc1c(O)cc(O)c2c1OC(c1ccc(O)cc1)CC2=O (configuration not stated),-3,0,-8,i,-63*
SMILES,PI4K2A inh,CtBP-E1A inh,Six1-Eya2 inh,Akt phos inh,PI5P4Ka inh
COc1ccc(NC(=O)Cn2ncc(Cl)c(Cl)c2=O)cc1S(=O)(=O)N1CCOCC1,u,-2,-13,i,-78*
O=C(COC(=O)c1ccc(F)cc1F)Nc1ccc2c(c1)OCO2,5,-17,0,i,-15
CC1(CC(=O)N/N=C/c2cc([N+](=O)[O-])c(O)cc2O)OCCO1,0,x,-89*,i,-64*
O=C(Nc1ccc(N2CCN(Cc3ccccc3F)CC2)cc1)c1ccccc1[N+](=O)[O-],-3,-16,-1,i,5
S=c1nc(-c2cccc(Cl)c2)[nH][nH]1,1,4,-11,i,-8
COc1cc(/C=C2\SC(=O)N(c3ccc(Cl)cc3)C2=O)cc([N+](=O)[O-])c1O,-4,-23,-21,i,-51*
CC(C)N1C(=O)C(Cc2nc3ccccc3c(=O)n2-c2ccccc2)c2ccccc21 (configuration not stated),5,u,-5,x,x
CCC(C)Oc1ccc(/C=C/c2[nH]c(=O)[nH]c(=O)c2[N+](=O)[O-])cc1OC (configuration not stated),-26,-7,8,i,-58*
O=C(Nc1ccccn1)C(=O)Nc1ccccn1,-12,3,4,i,-20
N#CC1=C(N)Oc2n[nH]c(-c3cccnc3)c2C1c1ccc([N+](=O)[O-])o1 (configuration not stated),-5,-8,-15,i,-59*
Cn1nc(C(=O)NCc2ccc(F)cc2)c2c1-c1ccccc1SC2,3,x,x,x,x
Cc1nnc(SCC(=O)c2cc(C)n(-c3c(C)n(C)n(-c4ccccc4)c3=O)c2C)s1,6,6,-1,x,x
C=CCSc1nncn1/N=C/c1ccc(OC)cc1,4,3,-5,-103%*,x
CCOC(=O)CNC(=O)CNC(=O)c1ccc(OC)cc1,1,2,3,-108%*,0
Oc1cccc(-c2nc3ccccc3s2)c1,u,-8,-19,i,-10
O=C(CN=C1NS(=O)(=O)c2ccccc21)OCC(=O)c1cc(F)ccc1F,5,x,6,i,0
O=C(Cc1ccccc1[N+](=O)[O-])Nc1cccc(S(=O)(=O)NC2=NCCCCC2)c1,2,-11,7,i,-7
O=C1CC(c2c[nH]c3ccccc23)C(=O)N1c1ccccc1 (configuration not stated),1,3,-5,i,-4
COc1ccc(C2CC(=O)N3CN(C4CCCCC4)CSC3=C2C#N)c(OC)c1 (configuration not stated),-15,x,x,x,x
COc1ccc(/C=N/Nc2nncc3ccccc23)cc1,-11,0,-14,i,-29
Cc1ccc(S(=O)(=O)Nc2cccc3cccnc23)c([N+](=O)[O-])c1,-6,-80*,-91*,i,11
O=S(=O)(c1ccc(Br)cc1Cl)N1CCN(CCO)CC1,-1,-28,5,i,0
CCN1C(=O)[C@@H]2[C@@H]3CN(S(=O)(=O)c4ccc(C)cc4)[C@@H](c4ccccc4)[C@@H]3C(=O)C[C@@H]2C1=O,-1,1,-9,i,0
COc1ccc(/C=N/NC(=O)c2ccc(NC(=O)c3cccc([N+](=O)[O-])c3)cc2)c(OC)c1,2,x,-5,i,-11
Cc1ccc(S(=O)(=O)NC(=O)NCc2ccc3c(c2)OCO3)cc1,9,6,1,-111%*,3
Cc1sc2nc(SCC(=O)NCc3ccco3)n(C)c(=O)c2c1C,2,-1,-1,i,-1
Clc1nssc1=Nc1ccccc1,-1,-8,2,i,-57*
